Inconclusive results are not listed. The source made the active and inactive calls. Unless noted, calls follow the shape of the dose curve; as a rule, active = well fitted curve in the direction sought with a large enough effect in the repeat runs; inconclusive = weak or mixed curves; inactive = no such curve, though single readings can be large; an effect the other way counts as inactive or inconclusive.

The target of test [1] is Androgen receptor (Homo sapiens) (UniProt P10275). The experiment in a line: qHTS assay to identify small molecule antagonists of the androgen receptor (AR) signaling pathway using the MDA cell line in the presence of 0.5 nM R1881 (AID 1259243). Also: potency is read from the fitted curve at half-maximal effect; nearly all actives have a fitted effect of over 50% in size. The gist of the method:
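With R1881 held at 0.5 nM (final), compound effects on MMTV-luciferase expression in MDA-kb2 cells were scored by luminescence after a 16 hr, 37C incubation.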
In general terms: qHTS replaces the single test concentration by a dilution series.

The nature of test [2]: qHTS assay to identify small molecule HDAC inhibitors (AID 1259364).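 Also: wild-type HCT-116 cells with endogenous class I/II HDAC activity; top concentration of the series differs between compounds; nearly all actives have a fitted effect of over 45% in size.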 The gist of the method:
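Screening used wild-type human colon HCT-116 cells incubated overnight, dosed with compounds for 2 hours, and assayed with a homogeneous luminogenic HDAC I/II reagent for 30 minutes at room temperature.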

A short description of test [3]: qHTS assay to identify small molecule HDAC inhibitors - cell viability counter screen (AID 1259365). Also: nearly all actives have a fitted effect of over 50% in size. Also: potency is read from the fitted curve at half-maximal effect. The gist of the method:
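Measured quantity is CellTiter-Glo luminescence from wild-type HCT-116 cells after compound incubation of 2hr at 37C, 5% CO2; reagent developed 30min at room temperature.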

Test [4] can be described thus: qHTS assay to identify small molecule antagonists of the sonic hedgehog signaling (Shh) pathway - cell viability counter screen (AID 1259367). Also: nearly all actives have a fitted effect of over 55% in size. Also: potency is read from the fitted curve at half-maximal effect. The gist of the method:
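Cytotoxicity was assessed in parallel with Shh reporter activity by measuring live-cell protease fluorescence (CellTiter-Fluor) in NIH/3T3 cells stably carrying Gli1-Luc, treated with compound under conditioned medium stimulation for 23 hr plus 1 hr reagent incubation.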

Test [5] is described as follows: qHTS assay to identify small molecule agonists of the sonic hedgehog signaling (Shh) pathway (AID 1259368; calls by dose curve;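 also: NIH/3T3-derived 3T3Gli1-Luc cells carrying a stable Gli1-driven firefly luciferase reporter; series mostly up to about 92 µM; nearly all actives have a fitted effect of over 15% in size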). The gist of the method: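 Hedgehog pathway agonism scored by increased firefly luciferase luminescence in 3T3Gli1-Luc cells treated 24 hr at 37 C; detection used a 30 min room-temperature reagent incubation.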
Test [6] is described as follows: qHTS assay to identify small molecule antagonists of the sonic hedgehog signaling (Shh) pathway (AID 1259369; calls by dose curve; also: nearly all actives have a fitted effect of over 45% in size; also: potency is read from the fitted curve at half-maximal effect). A digest of the protocol:
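NIH/3T3 stable Gli1-Luc clone, 2,000 cells/well, 4hr settle; cpd + conditioned medium 24hr; Luc reagent 30min RT; luminescence.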

Test [7] deals with Estrogen receptor beta (Homo sapiens) (UniProt Q92731). Description: qHTS assay to identify small molecule antagonists of the estrogen receptor beta (ER-beta) signaling pathway (AID 1259378; active = well fitted inhibition curve with a large enough effect in the signal ratio in the repeat runs, not every such curve was filed as active; the % refers to the signal ratio). A digest of the protocol:
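ER-beta-UAS-bla HEK293T (GripTite) cells in 2% charcoal-stripped FBS medium were preincubated 6 hr at 37C, dosed with compound, then stimulated with 1 nM E2 (final) for 16 hr; beta-lactamase reporter read by B/G FRET fluorescence after 2 hr substrate loading.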

Test [8] in a line: qHTS assay to identify small molecule agonists of the androgen receptor (AR) signaling pathway in the presence of an antagonist - cell viability counter screen (AID 1259379). Also: nearly all actives have a fitted effect of over 25% in size. Also: potency is read from the fitted curve at half-maximal effect. A digest of the protocol: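 MDA-kb2 viability measured by CellTiter-Fluor fluorescence in the same wells as the luciferase signal; nilutamide 3.0uM final; 15-point compound titration; 16 hr at 37C.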
Test [9] in a line: qHTS assay to identify small molecule agonists of the estrogen receptor beta (ER-beta) signaling pathway - cell viability counter screen (AID 1259380). Also: nearly all actives have a fitted effect of over 30% in size. Also: potency is read from the fitted curve at half-maximal effect. A digest of the protocol:
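Measured: luminescence from CellTiter-Glo after 30 min at room temperature, added to wells already read for the LiveBLAzer FRET reporter (2 hr substrate); ER-beta-UAS-bla HEK293T cells had 16 hr compound treatment at 37C, 5% CO2.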

The target of test [10] is Androgen receptor (Homo sapiens) (UniProt P10275). The experiment in a line: qHTS assay to identify small molecule agonists of the androgen receptor (AR) signaling pathway in the presence of an antagonist (AID 1259381; calls by dose curve; also: nearly all actives have a fitted effect of over 15% in size). A digest of the protocol:
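Luminescent ONE-Glo read, 30min at room temperature, follows 16hr compound exposure (15 concentrations) of MDA-kb2 cells at 37C, 0% CO2, with nilutamide added at 3.0uM final.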

A short description of test [11]: qHTS assay to identify small molecule antagonists of the estrogen receptor beta (ER-beta) signaling pathway - cell viability counter screen (AID 1259382). Also: nearly all actives have a fitted effect of over 55% in size. Also: potency is read from the fitted curve at half-maximal effect. A digest of the protocol:
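Readout: luminescence, CellTiter-Glo, same wells as bla assay. System: ER-beta-UAS-bla GripTite HEK293T, 2% charcoal-stripped FBS. Exposure: compounds plus 1nM 17-beta-estradiol, 16 hr, 37C.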

The nature of test [12]: qHTS assay to identify small molecule agonists or antagonists of the thyroid stimulating hormone receptor (TSHR) signaling pathway - wild type cell line counter screen (AID 1259384; calls by dose curve). A digest of the protocol: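 Wild-type HEK293 cells were plated 18 h at 37 C/5% CO2, pin-dosed with compound plus Ro20-1724 medium, held 30 min at room temperature, then given cAMP-d2 and anti-cAMP-cryptate; fluorescence was read after 1 h. Fifteen concentrations, triplicate.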

For test [13], the target named is Thyrotropin receptor (Homo sapiens) (UniProt P16473). The experiment in a line: qHTS assay to identify small molecule antagonists of the thyroid stimulating hormone receptor (TSHR) signaling pathway (AID 1259385; calls by dose curve; also: nearly all actives have a fitted effect of over 20% in size; also: potency is read from the fitted curve at half-maximal effect). A digest of the protocol: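 TSHR-HEK293 cells were plated and held 18 h at 37C/5% CO2, then given compound plus Ro20-1724 and stimulated with TSH at 1.5 ng/mL final. After 30 min at room temperature, cAMP was detected with cAMP-d2/anti-cAMP-cryptate (1 h) by fluorescence.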

Test [14] addresses Estrogen receptor (Homo sapiens) (UniProt P03372). The experiment in a line: qHTS assay to identify small molecule antagonists of the estrogen receptor alpha (ER-alpha) signaling pathway using the BG1 cell line in the presence of 0.1 nM 17-beta-estradiol (AID 1259244). Also: nearly all actives have a fitted effect of over 50% in size. Also: potency is read from the fitted curve at half-maximal effect. A digest of the protocol: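 Compounds were tested against 0.1 nM (final) 17beta-estradiol in VM7Luc4E2 cells, which express full-length ER-alpha and an ERE-luciferase reporter; luminescence was recorded following 22 h exposure.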

The nature of test [15]: qHTS assay to identify small molecule phospholipidosis (PLD) inducers (AID 1259344; active = well fitted curve in the direction sought with a large enough effect; an effect the other way counts as inactive or inconclusive). A digest of the protocol: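 Cells (HepG2, 900 per well) attach for 4 h, receive LipidTOX Red and compound together, incubate 24 h at 37 C, are fixed 30 min with paraformaldehyde/Hoechst, then imaged at one site per well.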
Test [16] deals with Estrogen receptor (Homo sapiens) (UniProt P03372). Description: qHTS assay to identify small molecule agonists of the estrogen receptor alpha (ER-alpha) signaling pathway in the presence of an antagonist (AID 1259383; calls by dose curve; also: top concentration of the series differs between compounds; nearly all actives have a fitted effect of over 15% in size). A digest of the protocol: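 Quantitative HTS confirmation: compounds titrated at 15 concentrations onto estrogen-deprived VM7Luc4E2 cells carrying a four-ERE luciferase construct, with ICI-182,780 present at 10.0nM final. Signal is luminescence after 22hr exposure.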

Test [17] in a line: qHTS assay to identify small molecule agonists of the estrogen receptor alpha (ER-alpha) signaling pathway in the presence of an antagonist - cell viability counter screen (AID 1259386).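 Also: cells exposed to compounds for 22 h at 37 °C before the viability read; nearly all actives have a fitted effect of over 30% in size.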 Also: potency is read from the fitted curve at half-maximal effect. The gist of the method: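 The test measures whether compounds kill ER-alpha reporter cells (VM7Luc4E2) under antagonist co-treatment (ICI-182,780, 10.0nM). Fluorescence from CellTiter-Fluor is read after a 22hr exposure.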

Test [18] concerns the target Progesterone receptor (Homo sapiens) (UniProt P06401). Description: qHTS assay to identify small molecule agonists of the progesterone receptor (PR) signaling pathway (AID 1346784; calls by dose curve; also: nearly all actives have a fitted effect of over 30% in size). The gist of the method:
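Reporter assay, GripTite PR-UAS-bla HEK 293T cells: 16 hr exposure to DMSO-dissolved compounds at 37C, 5% CO2, in steroid-depleted (2% charcoal-stripped FBS) medium; beta-lactamase measured by FRET fluorescence.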

Test [19] has as its target Estrogen receptor beta (Homo sapiens) (UniProt Q92731). The experiment in a line: qHTS assay to identify small molecule agonists of the estrogen receptor beta (ER-beta) signaling pathway (AID 1259377; active = well fitted activation curve with a large enough effect in the signal ratio in the repeat runs, not every such curve was filed as active; the % refers to the signal ratio). The gist of the method: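 Reporter cells (HEK293T, ER-beta-UAS-bla) receive compounds or DMSO after a 6 hr pre-incubation. They then incubate 16 hr at 37C/5% CO2, and fluorescence from LiveBLAzer B/G substrate is measured after 2 hours at room temperature.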

A short description of test [20]: qHTS assay to identify small molecule agonists of the sonic hedgehog signaling (Shh) pathway - cell viability counter screen (AID 1259366). Also: nearly all actives have a fitted effect of over 50% in size. Also: potency is read from the fitted curve at half-maximal effect. The gist of the method: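 In quantitative high-throughput format, 3T3 Gli1-Luc cells were exposed to compounds for 24hr and multiplexed for viability using CellTiter-Fluor, incubated 1hr at 37C before the fluorescence read.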

Thyrotropin receptor (Homo sapiens), sequence (P16473 whole entry, looked up): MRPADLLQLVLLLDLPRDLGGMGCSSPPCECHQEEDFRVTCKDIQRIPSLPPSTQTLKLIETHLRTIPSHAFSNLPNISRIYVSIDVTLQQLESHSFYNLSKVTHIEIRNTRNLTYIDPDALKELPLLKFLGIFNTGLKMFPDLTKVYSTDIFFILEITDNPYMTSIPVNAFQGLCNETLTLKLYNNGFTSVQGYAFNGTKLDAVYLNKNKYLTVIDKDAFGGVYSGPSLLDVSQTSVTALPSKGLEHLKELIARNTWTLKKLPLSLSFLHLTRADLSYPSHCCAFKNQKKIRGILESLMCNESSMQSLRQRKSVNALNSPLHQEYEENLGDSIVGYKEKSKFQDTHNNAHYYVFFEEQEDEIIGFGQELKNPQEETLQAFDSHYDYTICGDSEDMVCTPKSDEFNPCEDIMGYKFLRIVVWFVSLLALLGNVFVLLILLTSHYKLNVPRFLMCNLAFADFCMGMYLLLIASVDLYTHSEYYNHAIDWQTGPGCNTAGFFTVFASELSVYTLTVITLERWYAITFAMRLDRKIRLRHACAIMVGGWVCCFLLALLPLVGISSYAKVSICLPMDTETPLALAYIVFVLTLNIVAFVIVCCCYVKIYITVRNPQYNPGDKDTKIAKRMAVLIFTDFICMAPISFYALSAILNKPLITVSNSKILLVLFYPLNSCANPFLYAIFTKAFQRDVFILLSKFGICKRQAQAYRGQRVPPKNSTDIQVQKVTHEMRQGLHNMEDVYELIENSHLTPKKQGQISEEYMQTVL
Estrogen receptor (Homo sapiens), sequence (P03372 whole entry, looked up): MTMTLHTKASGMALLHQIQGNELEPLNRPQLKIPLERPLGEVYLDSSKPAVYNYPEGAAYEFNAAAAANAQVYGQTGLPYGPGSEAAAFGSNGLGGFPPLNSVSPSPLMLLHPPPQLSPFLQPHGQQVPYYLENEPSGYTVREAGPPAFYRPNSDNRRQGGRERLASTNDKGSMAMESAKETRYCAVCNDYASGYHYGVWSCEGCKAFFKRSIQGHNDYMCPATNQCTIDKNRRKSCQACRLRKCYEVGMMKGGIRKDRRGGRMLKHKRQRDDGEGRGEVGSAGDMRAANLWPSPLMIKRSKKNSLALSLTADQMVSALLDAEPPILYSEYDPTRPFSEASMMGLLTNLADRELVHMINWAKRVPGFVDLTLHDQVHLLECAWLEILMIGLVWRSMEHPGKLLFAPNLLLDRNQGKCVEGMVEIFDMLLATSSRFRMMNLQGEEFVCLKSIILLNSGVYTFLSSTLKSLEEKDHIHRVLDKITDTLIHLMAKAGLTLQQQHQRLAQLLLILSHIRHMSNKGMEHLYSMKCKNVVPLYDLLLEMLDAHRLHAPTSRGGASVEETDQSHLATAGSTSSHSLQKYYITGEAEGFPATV
Estrogen receptor beta (Homo sapiens), sequence (Q92731 whole entry, looked up): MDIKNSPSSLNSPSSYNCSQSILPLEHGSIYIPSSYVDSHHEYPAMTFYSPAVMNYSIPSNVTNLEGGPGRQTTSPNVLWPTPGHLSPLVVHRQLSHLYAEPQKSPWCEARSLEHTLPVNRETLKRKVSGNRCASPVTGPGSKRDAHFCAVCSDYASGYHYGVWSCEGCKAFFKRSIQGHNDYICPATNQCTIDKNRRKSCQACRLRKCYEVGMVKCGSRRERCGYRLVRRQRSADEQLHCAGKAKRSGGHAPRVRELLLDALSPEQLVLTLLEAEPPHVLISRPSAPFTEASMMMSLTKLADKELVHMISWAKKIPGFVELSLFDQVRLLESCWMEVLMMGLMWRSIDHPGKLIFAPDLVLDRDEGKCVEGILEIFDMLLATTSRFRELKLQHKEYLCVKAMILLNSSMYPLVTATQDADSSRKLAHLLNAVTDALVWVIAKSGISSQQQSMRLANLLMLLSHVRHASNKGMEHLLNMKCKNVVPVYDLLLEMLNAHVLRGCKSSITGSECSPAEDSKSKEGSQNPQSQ
Progesterone receptor (Homo sapiens), sequence (P06401 whole entry, looked up): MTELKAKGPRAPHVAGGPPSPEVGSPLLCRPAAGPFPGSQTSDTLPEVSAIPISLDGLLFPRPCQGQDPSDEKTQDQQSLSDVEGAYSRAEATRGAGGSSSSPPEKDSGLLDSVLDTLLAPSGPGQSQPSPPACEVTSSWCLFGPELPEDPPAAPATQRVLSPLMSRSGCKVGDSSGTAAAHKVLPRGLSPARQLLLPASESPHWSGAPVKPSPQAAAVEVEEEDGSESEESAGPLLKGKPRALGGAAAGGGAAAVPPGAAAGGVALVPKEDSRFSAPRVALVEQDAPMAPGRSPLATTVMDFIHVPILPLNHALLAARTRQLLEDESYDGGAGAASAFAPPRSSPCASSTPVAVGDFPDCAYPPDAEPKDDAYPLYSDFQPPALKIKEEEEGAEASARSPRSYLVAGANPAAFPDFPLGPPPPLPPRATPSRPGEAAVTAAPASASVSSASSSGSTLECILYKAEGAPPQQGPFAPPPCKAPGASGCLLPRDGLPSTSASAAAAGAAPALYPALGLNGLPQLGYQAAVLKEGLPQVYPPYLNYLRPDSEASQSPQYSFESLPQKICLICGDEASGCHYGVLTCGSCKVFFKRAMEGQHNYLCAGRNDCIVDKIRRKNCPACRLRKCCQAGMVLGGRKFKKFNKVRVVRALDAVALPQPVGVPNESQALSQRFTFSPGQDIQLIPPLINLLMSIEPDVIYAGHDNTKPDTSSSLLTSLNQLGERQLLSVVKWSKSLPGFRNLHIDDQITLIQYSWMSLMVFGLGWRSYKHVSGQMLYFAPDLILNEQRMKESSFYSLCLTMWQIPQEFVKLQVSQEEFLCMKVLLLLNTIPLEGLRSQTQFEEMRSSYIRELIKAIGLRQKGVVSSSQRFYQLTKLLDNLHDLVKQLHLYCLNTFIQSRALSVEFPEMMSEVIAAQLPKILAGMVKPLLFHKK
Androgen receptor (Homo sapiens), sequence (P10275 whole entry, looked up): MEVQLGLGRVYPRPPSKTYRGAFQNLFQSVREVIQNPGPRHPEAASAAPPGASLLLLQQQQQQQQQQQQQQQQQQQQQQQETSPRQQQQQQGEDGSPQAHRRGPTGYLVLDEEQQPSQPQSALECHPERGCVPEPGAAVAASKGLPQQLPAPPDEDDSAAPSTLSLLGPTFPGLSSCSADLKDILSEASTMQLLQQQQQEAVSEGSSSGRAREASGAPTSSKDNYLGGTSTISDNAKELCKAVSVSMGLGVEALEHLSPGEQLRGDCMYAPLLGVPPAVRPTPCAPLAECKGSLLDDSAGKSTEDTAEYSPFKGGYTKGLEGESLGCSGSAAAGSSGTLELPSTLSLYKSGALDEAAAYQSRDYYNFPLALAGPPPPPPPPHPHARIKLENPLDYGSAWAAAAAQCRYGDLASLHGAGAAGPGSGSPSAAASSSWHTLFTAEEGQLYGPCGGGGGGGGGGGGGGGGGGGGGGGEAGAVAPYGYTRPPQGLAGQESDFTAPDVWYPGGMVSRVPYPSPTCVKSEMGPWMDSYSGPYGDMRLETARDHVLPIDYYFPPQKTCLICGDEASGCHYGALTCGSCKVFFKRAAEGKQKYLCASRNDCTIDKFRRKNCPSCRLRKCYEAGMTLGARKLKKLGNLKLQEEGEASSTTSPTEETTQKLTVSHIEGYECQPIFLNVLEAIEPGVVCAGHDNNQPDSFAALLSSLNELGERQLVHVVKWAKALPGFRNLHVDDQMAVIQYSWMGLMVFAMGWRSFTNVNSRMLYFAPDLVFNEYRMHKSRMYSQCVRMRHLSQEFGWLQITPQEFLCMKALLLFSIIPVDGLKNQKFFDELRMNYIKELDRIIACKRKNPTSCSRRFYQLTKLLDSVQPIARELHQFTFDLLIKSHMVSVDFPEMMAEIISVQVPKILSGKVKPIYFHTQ

For the molecule `ON=C1CCCC1`, the figures for the Potency in [1] and in [9] were 63.3 µM (active) and 35.6 µM (active), respectively. The Potency entry in test [2], in test [3], in test [4], in test [5], in test [6] and in test [7] was “inactive” in each case. For the same molecule, the Potency result in test [8], in test [10], in test [11] and in [13] was “inactive” each time. Besides, the molecule was called inactive in [12].

With `CCCCCCCCOc1ccccc1C(=O)Nc1ccc(C(=O)OCC[N+](C)(CC)CC)cc1`, the Potency result in [14], in [15], in test [2], in [3], in [6] and in [8] was “inactive” throughout. In addition, the Potency entry in [16], in [13], in test [17] and in test [18] was “inactive” throughout. Further, the Potency in [9] and in [11] was 23.7 µM (active) throughout. Besides, in test [12], the molecule was classed as inactive.

For the molecule `N/C(=N\N=C\c1ccc(Cl)cc1)N/N=C/c1ccc(Cl)cc1`, the Potency entry in test [14], in test [15], in test [2], in test [3], in [4] and in [5] was “inactive” each time. The Potency result in [19], in test [16] and in [17] was “inactive” throughout. The Potency in test [8] and in [9] was 29.8 µM (active) throughout. For the same molecule, in [12], the call was inactive.

Consider `CC(=O)SC[C@@H](Cc1ccccc1)C(=O)NCC(=O)OCc1ccccc1`, for which the Potency entry in test [14], in test [15], in test [2], in test [3], in test [20] and in [4] was “inactive” each time. The Potency result in [5], in [6], in test [19], in [8], in test [9] and in test [11] was “inactive” throughout. The Potency result in test [16], in test [17] and in [18] was “inactive” in each case. In test [12], the molecule was classed as inactive. Also, the Potency in test [13] was 23.7 µM (active).

As to `CCCCCCCCCCCCCCCC[N+](C)(C)CCN(Cc1ccc(OC)cc1)c1ncccn1`, the Potency entry in test [14], in test [15], in test [2], in [5], in test [17] and in [18] was “inactive” each time. Moreover, the Potency in [6] is 2.66 µM (active); in test [9] it was 11.9 µM (active); in test [11], 13.3 µM (active). Also, the molecule was classed as inactive in test [12].

With `CCCN(CCC)c1c([N+](=O)[O-])cc(C(F)(F)F)c(N)c1[N+](=O)[O-]`, the Potency in test [14] is 54.3 µM (active); in [3], 60.9 µM (active); in [20], 48.4 µM (active); in test [4], 60.9 µM (active); in test [6], 21.6 µM (active); in [8], 60.9 µM (active). Also, the Potency in test [9] was 21.6 µM (active); in [11] it was 30.5 µM (active); in test [17] it was 60.9 µM (active). Moreover, the Potency result in test [2], in [5] and in [16] was “inactive” each time. The molecule was called inactive in [12].

For `O=C(NO)C1(NS(=O)(=O)c2ccc(Oc3ccc(F)cc3)cc2)CCOCC1`, the Potency in test [14] was 61.1 µM (active). For the same molecule, the Potency result in test [2], in test [3], in [20], in test [4], in [5] and in test [6] was “inactive” throughout. Moreover, the Potency result in test [19], in test [9], in test [11], in test [16] and in [17] was “inactive” each time. Moreover, the molecule was classed as inactive in [12].

Take `O=C(N/N=C/c1ccccc1O)c1ccncc1`: the Potency in test [14] is 9.44 µM (active); in test [6], 0.473 µM (active). The Potency entry in [15], in test [3], in test [20], in [4], in [5] and in [19] was “inactive” each time. Further, the Potency entry in test [8], in [11], in [13] and in test [18] was “inactive” each time. Further, the molecule was classed as inactive in test [12].
